This passage reports inhibition results from ChEMBL document CHEMBL1961873, “Compounds: GSK PKIS; Assays: Nanosyn kinase panel” (2012).

SMILES strings stand for the structures. Values joined by “and” are separate entries in the source; they are usually repeats but may differ in a detail not shown here. Identical values can stand only once.

Test [1] has as its target Tyrosine-protein kinase Fer (Homo sapiens) (UniProt P16591). The settings on record: at 1 µM.
In test [2] the target is Tyrosine-protein kinase Fes/Fps (Homo sapiens) (UniProt P07332). The following applies: at 0.1 µM.
The target is the same in test [3]. The settings on record: at 1 µM.
In test [4] the target is Fibroblast growth factor receptor 1 (Homo sapiens) (UniProt P11362). The settings on record: at 0.1 µM.
Test [5] has the same target. The following applies: at 1 µM.
Test [6] deals with Fibroblast growth factor receptor 2 (Homo sapiens) (UniProt P21802). The following applies: at 0.1 µM.
Test [7] shares this target. The following applies: at 1 µM.
For test [8], the target named is Fibroblast growth factor receptor 3 (Homo sapiens) (UniProt P22607). The following applies: at 0.1 µM.
Test [9] has the same target. The settings on record: at 1 µM.
The target of test [10] is Fibroblast growth factor receptor 4 (Homo sapiens) (UniProt P22455). The following applies: at 0.1 µM.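 Also: values are mean percent inhibition of FGFR4.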
Chain of Fibroblast growth factor receptor 4 (Homo sapiens) (P22455 22-802 limits assumed): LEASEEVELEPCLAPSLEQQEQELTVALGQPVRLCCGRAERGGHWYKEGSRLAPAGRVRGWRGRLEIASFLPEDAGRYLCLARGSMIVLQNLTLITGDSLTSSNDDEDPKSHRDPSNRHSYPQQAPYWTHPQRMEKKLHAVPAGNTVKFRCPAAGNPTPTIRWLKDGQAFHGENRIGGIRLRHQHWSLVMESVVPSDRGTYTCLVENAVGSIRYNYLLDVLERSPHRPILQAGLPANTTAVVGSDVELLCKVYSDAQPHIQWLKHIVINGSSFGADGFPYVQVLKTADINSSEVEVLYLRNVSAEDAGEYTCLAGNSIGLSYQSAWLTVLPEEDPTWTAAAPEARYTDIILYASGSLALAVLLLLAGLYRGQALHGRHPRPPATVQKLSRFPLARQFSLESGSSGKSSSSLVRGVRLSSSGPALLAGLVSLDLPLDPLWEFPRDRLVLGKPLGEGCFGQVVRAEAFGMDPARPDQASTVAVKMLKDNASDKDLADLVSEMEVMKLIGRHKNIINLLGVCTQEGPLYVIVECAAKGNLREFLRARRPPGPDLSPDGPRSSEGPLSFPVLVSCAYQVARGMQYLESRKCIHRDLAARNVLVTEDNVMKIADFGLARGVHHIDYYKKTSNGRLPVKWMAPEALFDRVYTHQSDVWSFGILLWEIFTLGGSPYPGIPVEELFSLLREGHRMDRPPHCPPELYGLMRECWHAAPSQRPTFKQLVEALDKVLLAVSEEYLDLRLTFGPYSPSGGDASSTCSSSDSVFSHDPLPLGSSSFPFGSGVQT

Chain of Tyrosine-protein kinase Fes/Fps (Homo sapiens) (P07332 whole entry): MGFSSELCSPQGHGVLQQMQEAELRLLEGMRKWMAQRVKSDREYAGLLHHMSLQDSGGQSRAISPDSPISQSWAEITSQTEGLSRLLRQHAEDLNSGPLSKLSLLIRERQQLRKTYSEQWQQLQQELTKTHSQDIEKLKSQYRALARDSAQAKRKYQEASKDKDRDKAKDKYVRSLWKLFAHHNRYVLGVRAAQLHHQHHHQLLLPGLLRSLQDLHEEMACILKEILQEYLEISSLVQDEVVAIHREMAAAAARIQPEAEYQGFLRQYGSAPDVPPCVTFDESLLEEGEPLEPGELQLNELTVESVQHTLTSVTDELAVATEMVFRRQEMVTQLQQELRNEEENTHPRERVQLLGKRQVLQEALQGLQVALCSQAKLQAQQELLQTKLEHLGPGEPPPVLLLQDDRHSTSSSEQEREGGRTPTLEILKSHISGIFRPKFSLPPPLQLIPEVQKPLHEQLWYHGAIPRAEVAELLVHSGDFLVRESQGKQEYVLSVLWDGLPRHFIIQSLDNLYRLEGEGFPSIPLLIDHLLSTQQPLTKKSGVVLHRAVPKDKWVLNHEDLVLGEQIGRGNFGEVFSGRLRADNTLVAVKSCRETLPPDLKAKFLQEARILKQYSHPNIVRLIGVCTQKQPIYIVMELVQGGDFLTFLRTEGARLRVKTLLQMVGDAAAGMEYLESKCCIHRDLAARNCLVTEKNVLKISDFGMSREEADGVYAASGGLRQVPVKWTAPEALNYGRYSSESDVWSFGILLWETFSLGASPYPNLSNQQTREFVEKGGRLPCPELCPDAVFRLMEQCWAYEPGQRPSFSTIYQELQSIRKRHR
Chain of Fibroblast growth factor receptor 2 (Homo sapiens) (P21802 22-821 limits assumed): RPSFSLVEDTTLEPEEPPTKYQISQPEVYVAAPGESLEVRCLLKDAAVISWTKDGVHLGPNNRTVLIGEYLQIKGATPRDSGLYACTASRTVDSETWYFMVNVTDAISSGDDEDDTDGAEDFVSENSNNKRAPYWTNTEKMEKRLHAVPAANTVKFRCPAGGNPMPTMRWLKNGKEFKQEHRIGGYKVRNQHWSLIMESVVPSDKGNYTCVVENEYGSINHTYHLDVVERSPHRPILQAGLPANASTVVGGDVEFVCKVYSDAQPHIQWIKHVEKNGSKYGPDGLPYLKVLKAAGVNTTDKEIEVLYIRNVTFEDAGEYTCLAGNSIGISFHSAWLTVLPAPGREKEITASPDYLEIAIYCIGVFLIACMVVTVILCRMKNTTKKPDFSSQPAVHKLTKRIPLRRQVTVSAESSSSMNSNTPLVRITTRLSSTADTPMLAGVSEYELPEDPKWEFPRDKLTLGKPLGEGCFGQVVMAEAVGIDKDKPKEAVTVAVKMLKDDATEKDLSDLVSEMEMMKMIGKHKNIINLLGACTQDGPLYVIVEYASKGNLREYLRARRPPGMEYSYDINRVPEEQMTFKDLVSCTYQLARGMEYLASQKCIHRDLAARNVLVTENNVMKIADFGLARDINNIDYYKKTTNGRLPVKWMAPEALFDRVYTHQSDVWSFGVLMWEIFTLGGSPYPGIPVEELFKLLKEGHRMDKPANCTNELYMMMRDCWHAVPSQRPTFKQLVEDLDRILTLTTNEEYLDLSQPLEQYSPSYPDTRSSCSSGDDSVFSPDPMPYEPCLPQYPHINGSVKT
Chain of Fibroblast growth factor receptor 1 (Homo sapiens) (P11362 22-822 limits assumed): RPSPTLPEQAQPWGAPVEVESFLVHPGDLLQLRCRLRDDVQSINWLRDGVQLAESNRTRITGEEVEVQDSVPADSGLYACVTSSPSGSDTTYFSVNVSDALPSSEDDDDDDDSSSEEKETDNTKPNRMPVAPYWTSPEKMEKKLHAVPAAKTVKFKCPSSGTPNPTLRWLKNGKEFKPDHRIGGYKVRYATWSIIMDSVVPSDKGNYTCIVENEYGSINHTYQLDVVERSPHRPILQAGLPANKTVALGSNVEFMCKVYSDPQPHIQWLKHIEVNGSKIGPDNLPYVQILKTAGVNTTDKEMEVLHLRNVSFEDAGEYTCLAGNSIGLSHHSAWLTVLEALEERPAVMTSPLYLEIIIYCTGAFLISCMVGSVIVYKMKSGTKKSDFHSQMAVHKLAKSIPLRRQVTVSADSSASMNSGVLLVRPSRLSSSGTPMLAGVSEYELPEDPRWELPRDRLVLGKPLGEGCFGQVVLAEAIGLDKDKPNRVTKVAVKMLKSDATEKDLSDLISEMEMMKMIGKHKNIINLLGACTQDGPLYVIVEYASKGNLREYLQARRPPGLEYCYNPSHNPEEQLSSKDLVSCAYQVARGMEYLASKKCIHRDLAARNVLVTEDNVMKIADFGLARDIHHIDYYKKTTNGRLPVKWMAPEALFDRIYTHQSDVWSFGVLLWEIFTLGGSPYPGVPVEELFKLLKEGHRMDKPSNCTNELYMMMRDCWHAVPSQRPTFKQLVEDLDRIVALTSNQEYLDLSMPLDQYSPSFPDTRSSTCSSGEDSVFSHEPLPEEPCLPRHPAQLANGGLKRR
Chain of Fibroblast growth factor receptor 3 (Homo sapiens) (P22607 23-806 limits assumed): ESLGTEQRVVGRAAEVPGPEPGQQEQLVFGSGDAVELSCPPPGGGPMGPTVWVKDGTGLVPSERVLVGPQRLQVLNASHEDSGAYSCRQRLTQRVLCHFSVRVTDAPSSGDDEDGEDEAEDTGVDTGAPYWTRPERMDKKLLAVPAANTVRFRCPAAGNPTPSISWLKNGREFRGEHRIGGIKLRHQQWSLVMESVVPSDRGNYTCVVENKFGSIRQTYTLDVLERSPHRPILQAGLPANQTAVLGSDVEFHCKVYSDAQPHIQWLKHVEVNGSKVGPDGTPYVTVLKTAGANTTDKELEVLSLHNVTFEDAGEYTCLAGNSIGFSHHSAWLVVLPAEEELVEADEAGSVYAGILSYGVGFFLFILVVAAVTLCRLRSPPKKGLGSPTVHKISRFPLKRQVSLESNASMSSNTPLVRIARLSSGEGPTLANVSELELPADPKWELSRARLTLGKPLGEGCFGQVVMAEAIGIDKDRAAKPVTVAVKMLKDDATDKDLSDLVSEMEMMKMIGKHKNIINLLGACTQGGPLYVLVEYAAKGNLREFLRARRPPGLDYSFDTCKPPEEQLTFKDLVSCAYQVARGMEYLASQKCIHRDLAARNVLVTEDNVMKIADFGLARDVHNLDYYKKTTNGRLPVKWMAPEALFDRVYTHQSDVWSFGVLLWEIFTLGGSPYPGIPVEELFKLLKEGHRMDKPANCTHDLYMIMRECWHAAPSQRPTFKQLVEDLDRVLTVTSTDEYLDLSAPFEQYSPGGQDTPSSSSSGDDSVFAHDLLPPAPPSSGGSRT
Chain of Tyrosine-protein kinase Fer (Homo sapiens) (P16591 whole entry, looked up): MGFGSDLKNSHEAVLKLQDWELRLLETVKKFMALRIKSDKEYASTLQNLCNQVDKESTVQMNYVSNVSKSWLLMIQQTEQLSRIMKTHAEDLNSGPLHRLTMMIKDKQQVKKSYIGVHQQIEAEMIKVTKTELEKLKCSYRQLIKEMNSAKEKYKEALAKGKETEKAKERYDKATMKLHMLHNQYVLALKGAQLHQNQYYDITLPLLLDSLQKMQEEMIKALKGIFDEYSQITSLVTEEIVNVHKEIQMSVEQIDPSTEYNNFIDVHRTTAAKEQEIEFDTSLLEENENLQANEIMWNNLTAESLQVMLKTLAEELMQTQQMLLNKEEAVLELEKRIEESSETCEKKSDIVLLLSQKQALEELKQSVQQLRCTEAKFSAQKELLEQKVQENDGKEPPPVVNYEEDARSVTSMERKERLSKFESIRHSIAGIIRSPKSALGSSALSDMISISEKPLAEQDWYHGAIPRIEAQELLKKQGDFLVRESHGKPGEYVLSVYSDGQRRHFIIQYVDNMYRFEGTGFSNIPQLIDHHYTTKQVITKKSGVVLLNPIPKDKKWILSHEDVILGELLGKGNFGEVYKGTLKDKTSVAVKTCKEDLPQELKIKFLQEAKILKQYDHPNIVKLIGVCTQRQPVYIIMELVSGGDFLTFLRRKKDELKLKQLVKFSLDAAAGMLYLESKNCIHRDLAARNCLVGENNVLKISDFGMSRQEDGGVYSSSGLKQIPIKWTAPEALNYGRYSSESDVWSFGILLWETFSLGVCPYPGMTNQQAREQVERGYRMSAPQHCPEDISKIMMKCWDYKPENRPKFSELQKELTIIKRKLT

One may read the inhibition as the relative decrease from the control value, in per cent. As for `CC1(C)CC(n2cnc(-c3ccc(F)cc3)c2-c2ccnc(N)n2)CC(C)(C)N1`, the inhibition in test [1] was 0.17%; in [2], -0.11%; in test [3] it was -0.76%; in test [4], 6.46%; in [5], 1.68%; in [6], -0.84%. For the same compound, the inhibition in test [7] is -0.31%; in test [8] it was 1.59%; in test [9], 1.55%; in test [10] it was -1.33%.

As for `O=C(O[C@H]1CN[C@H](C#Cc2cc3ncnc(Nc4ccc5c(cnn5Cc5ccccc5)c4)c3s2)C1)N1CCOCC1`, the inhibition in [1] was 0.92%; in test [2], -0.09%; in [3], -1.2%; in [4], -2.97%; in test [5], -1.28%; in [6], -0.61%. The inhibition was -0.52% in test [7], 0.4% in test [8], 0.43% in test [9] and 0.54% in test [10].

As for `CN1CCN(Cc2ccc(-c3cc4ncnc(Nc5ccc(OCc6cccc(F)c6)c(Cl)c5)c4s3)o2)CC1`, the inhibition in test [1] is 7.48% and 15.1%; in test [2], 2.89% and 4.05%; in test [3], 6.42% and 6.83%; in test [4] it was 2.24% and 7.51%; in test [5], 2.3% and 1.47%; in test [6], 3.18% and 3.5%. The inhibition in test [7] was 4.91% and 4.73%; in test [8] it was 3.81% and 6.54%; in test [9], 2.58% and 3.34%; in [10], 0.04% and -5.98%.

As to `Fc1ccc(Nc2nccc(-c3c(-c4ccc(C(F)(F)F)cc4)nn4ncccc34)n2)cc1F`, the inhibition in test [1] turned out to be 4.28%; in [2], 3.21%; in test [3] it was 3.35%; in test [4], 7.42%; in test [5] it was 4.6%; in test [6], 5.3%. Also, the inhibition was 6.72% in test [7], 6.52% in test [8], 4.25% in test [9] and -0.65% in test [10].

Turning to `Cc1c2ccc(N(C)c3ccnc(Nc4cccc(S(N)(=O)=O)c4)n3)cc2nn1C`, the inhibition in test [1] worked out at 74.1%; in [2], 15.2%; in [3], 56.1%; in test [4] it was 24.9%; in [5], 62.6%; in [6] it was 50%. The inhibition in test [7] amounted to 69.9%; in test [8], 35.5%; in test [9], 70.1%; in test [10], 2.26%.

In the case of `CC1=C(C(=O)Nc2ccc3[nH]ncc3c2)C(c2ccc(F)cc2)N=C(c2ccc(C(F)(F)F)nc2)N1` (stereo not given), the inhibition in test [1] came out at 2.23%; in test [2], 1.4%; in test [3] it was 2.21%; in test [4], 6.73%; in [5], 7.75%; in test [6], 4.37%. Besides, the inhibition in [7] is 9.66%; in test [8], 4.88%; in [9], 7.89%; in [10] it was 0.81%.

Turning to `CC1=C(C(=O)Nc2ccc3[nH]nc(C)c3c2)C(c2ccc(C(F)(F)F)cc2)CC(=O)N1` (stereo not given), the inhibition in test [1] is 3.02%; in test [2], 1.58%; in [3] it was 2.34%; in [4], -0.57%; in test [5], 9.3%; in test [6], 4.48%. In addition, the inhibition in test [7] was 13.4%; in test [8], 5.62%; in test [9], 8.47%; in [10], -0.06%.

Regarding `COC(=O)Nc1nc2ccc(Oc3ccc(NC(=O)Nc4cc(C(F)(F)F)ccc4F)cc3)cc2s1`, the inhibition amounted to 6.3% in test [1]; 0.15% in [2]; 0.99% in test [3]; 4.86% in [4]; 16.9% in test [5]; 2.26% in test [6]. The inhibition amounted to 29.7% in [7], 5.73% in [8], 11.5% in test [9] and 0.42% in [10].

In the case of `COc1ccc2ncn(-c3cc(O[C@H](C)c4ccccc4C(F)(F)F)c(C(N)=O)s3)c2c1`, the inhibition was 3.58% in test [1]; -0.21% in test [2]; 0.25% in [3]; 1.11% in [4]; -0.51% in test [5]; -2.58% in [6]. Besides, the inhibition in test [7] stood at 5.48%; in test [8] it was 0.12%; in [9], 3.58%; in [10], 0.21%.

In the case of `O=C(O[C@H]1CN[C@H](C#Cc2cc3ncnc(Nc4ccc(OCc5cccc(F)c5)c(Cl)c4)c3s2)C1)N1CCOCC1`, the inhibition in test [1] is 5.25%; in test [2], 3.88%; in test [3], 3.5%; in [4], 1.16%; in test [5], 3.49%; in test [6], 6.97%. The inhibition came to 4.24% in [7], 5.89% in test [8], 6.62% in test [9] and 1.38% in test [10].

In the case of `c1ccc(-c2n[nH]cc2-c2ccnc(-c3ccc(OCCn4ccnc4)cc3)c2)nc1`, the inhibition in test [1] is 1.84%; in test [2], -0.05%; in test [3] it was -0.73%; in [4], -3.47%; in test [5], 3.09%; in [6], 0.47%. Also, the inhibition in test [7] stood at 2.51%; in [8] it was 1.79%; in test [9], 4.74%; in [10] it was 1.45%.

In the case of `CCOc1ccc2c(-c3ccnc(Nc4cc(OC)cc(C(F)(F)F)c4)n3)cnn2n1`, the inhibition was 8.05% in test [1]; 0.16% in test [2]; 0.05% in [3]; 4.3% in test [4]; -0.38% in [5]; -1.84% in test [6]. Moreover, the inhibition worked out at 3.9% in test [7], 1.13% in [8], 2.09% in test [9] and 0.25% in test [10].

Regarding `CN1CCC(C(=O)Nc2n[nH]c3nc(-c4ccc(O)cc4)c(Br)cc23)CC1`, the inhibition in test [1] was 5.19% and 5.02%; in [2], 2.73% and 2.03%; in [3], 2.01% and 1.81%; in test [4], -1.64% and 2.05%; in [5] it was -0.75% and 5.39%; in [6] it was -0.3% and 14.5%. Also, the inhibition in [7] is 2.81% and 5.43%; in [8], 1.48% and 6.04%; in test [9] it was 1.79% and 4.41%; in [10], 6.09%.

`CCN1CCC(C(=O)Nc2n[nH]c3nnc(-c4cccc(F)c4F)cc23)CC1`: the inhibition in [1] is 1.37%; in test [2], -0.22%; in [3] it was -1.05%; in test [4], -4.59%; in test [5], -1.81%; in test [6], -0.41%. The inhibition is -2.18% in test [7], -0.59% in [8], 2.01% in [9] and 1.8% in test [10].

For `Cc1cc(O)cc(C)c1/C=C/c1cncc(C(N)=O)c1`, the inhibition in test [1] is 1.87%; in test [2] it was 1.69%; in [3] it was 1.94%; in [4], 2.16%; in [5], 7.91%; in test [6] it was 2.08%. Further, the inhibition in [7] is 7.34%; in [8] it was 4.56%; in test [9] it was 4.79%; in test [10], -4.55%.

On to `Cc1nnc(-c2cccc(-c3ccc(C(=O)NCC4CC4)cc3)c2)o1`, for which the inhibition stood at 3.05% in test [1]; 4.04% in test [2]; 4.25% in test [3]; 2.64% in test [4]; 0.61% in test [5]; 4.95% in test [6]. For the same compound, the inhibition is 5.08% in test [7], 6.23% in [8], 6.22% in [9] and -0.29% in test [10].
